# Pf apPOL block – Pf-apPOL DNA polymerase inhibition | inhibition, % at 10 µM | AID 1794808 | Recombinant Pf-apPOL, molecular beacon fluorescence, 1.5 h | hit rate 0.25% among 210,000
# mHTT-CaM PPI inh – inhibitors of human mutant huntingtin-calmodulin interaction. P42858. inhibition, % at 15 µM. hit rate 3.6% among 190,000. AlphaScreen His-mHTT/GST-CaM binding, luminescence;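 also: 0% = both proteins with DMSO and 100% = one protein alone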
# * hit, by the source's call; . = not tested or not shown. This is a sample that favours compounds with a hit; in the whole collection about 3.5% have one here. Rule as the data show it: active = inhibition above about 50%; inactive = the rest.
SMILES,Pf apPOL block,mHTT-CaM PPI inh
c1ccc(CNc2nc(-c3ccccn3)cs2)cc1,-2,100*
Cc1ccc(-c2noc(CCC(=O)NCc3cccnc3)n2)cc1,2,-1
Cc1cc(C)cc(N2CC(C(=O)Nc3ccc(C)c(C)c3)CC2=O)c1 (configuration not stated),1,8
O=C(NCCc1ccccn1)C1CCN(c2ccc(Cl)cc2)C1=O (configuration not stated),-4,1
O=C(O)CCCCCNS(=O)(=O)c1ccccc1C(F)(F)F,5,-5
O=C1c2ccccc2C(=O)c2c1oc1c3c(ccc21)OCN(C1CCCC1)C3,50,78*
Cc1cccc2oc(-c3cc(N=Cc4cc([N+](=O)[O-])cc([N+](=O)[O-])c4O)ccc3O)nc12,1,28
CCOC(=O)C1CCC(CNC(=O)N2CC3CCCN3c3ccccc32)CC1 (configuration not stated),-2,66*
Nc1nc2ccccc2n1CCOc1ccc(Cl)cc1,-2,43
Cc1cccc(N2CCN(C(=O)C3CC(=O)N(c4ccc(F)c(Cl)c4)C3)CC2)c1C (configuration not stated),-7,-7
Cc1ccc(C2CCCCCN2C(=O)Nc2ccc3c(c2)OCO3)cc1 (configuration not stated),6,8
O=C(Cc1ccc(Cl)cc1)Nc1ncc([N+](=O)[O-])s1,-6,98*
CN1CCCn2nc(C3CCN(C(=O)Cc4cccc(C(F)(F)F)c4)CC3)cc2C1=O,0,23
Cc1sc2nc(C)n(CC(=O)Nc3ccc(F)c(Cl)c3)c(=O)c2c1C,0,4
CC1=NN(c2ccccc2)C(=O)/C1=C/c1ccc(-c2ccc([N+](=O)[O-])cc2)o1,0,1
O=C(Nc1ccc(N2CCCN(Cc3ccc(F)cc3)C2=O)cc1)c1cccs1,-2,-3
CC(C)C(=O)NCc1cnn(-c2ccc(C(=O)N(C)C)cc2)c1,-1,1
Cc1ccc([N+](=O)[O-])cc1N=Cc1cccc([N+](=O)[O-])c1,-6,-4
O=C(NCc1ccccc1)C1CCN(c2ccc(Br)cc2)C1=O (configuration not stated),1,0
CCNC(=O)CN1CCN(Cc2ccc3c(c2)OCO3)CC1,-3,3
O=C(Nc1ccc(S(=O)(=O)Nc2ccccc2)cc1)c1ccc([N+](=O)[O-])cc1,0,-7
Cc1ccc(NC(=O)c2cc(Cl)c(Cl)cc2C(=O)O)cc1C,-3,1
Brc1csc(CN2CCc3nc(N4CCCC4)ncc3C2)c1,6,99*
CC(C)CNC(=O)c1cc(-c2ccc(F)cc2)ns1,-5,-10
CCOc1ccc(CC(=O)N2CCCC2c2nc(-c3cccc(C)c3)no2)cc1 (configuration not stated),-5,0
SMILES,Pf apPOL block,mHTT-CaM PPI inh
Cc1ccc(CNc2ccc3c(c2)OCO3)c(C)c1,2,100*
O=[N+]([O-])c1cc(Cl)ccc1NCCCNS(=O)(=O)c1ccccc1,-1,53*
Cc1nn(-c2ccc(C(=O)N3CCN(c4cccc(Cl)c4)CC3)cc2)c2c1C(=O)CCC2,-2,83*
Cc1ncc2c(n1)CCN(S(=O)(=O)c1ccccc1Cl)C2,3,1
Oc1ccc(Nc2nc(-c3ccc(Cl)c(Cl)c3)cs2)cc1,-4,98*
COc1ccccc1NC(=O)c1ccccc1[N+](=O)[O-],-16,5
CCCC(=O)Nc1ccc(NC(=O)c2ccc(C)cc2)cc1,-4,5
Cc1sc2cc(C(=O)N3CCCCCC3)[nH]c2c1CN1CCOCC1,-3,59*
Fc1cccc(NCc2ccc3c(c2)OCO3)c1,-8,-12
Cc1ccccc1CNC(=O)c1cc2n(n1)CCCN(Cc1ccc(Cl)cc1)C2=O,-4,52*
O=C(Nc1nc(-c2ccccn2)cs1)c1ccc(S(=O)(=O)N2CCOCC2)cc1,-8,3
COc1ccc(CN2CCc3nc(N4CCN(c5cccc(OC)c5)CC4)ncc3C2)cc1,2,74*
Cc1cccc(OCC(=O)N2CCC3(C2)C(=O)Nc2ccccc23)c1 (configuration not stated),-7,16
Cc1cc(C)c(S(=O)(=O)N=C2C=C(Br)C(=O)c3ccccc32)cc1C,2,41
CC(C)N1CCC2(CC1)N=C(c1ccccc1O)CC(c1ccccc1O)N2 (configuration not stated),-2,20
O=C(CN1CCN(C(=O)Nc2ccc(Cl)cc2)CC1=O)NC1CCCCC1,20,-2
N#C/C(=C\c1cccc(Br)c1)c1nn(CCO)c(N)c1C#N,-5,3
Cn1c(=O)c2c(-c3ccccc3)n(-c3ccccc3)cc2n(C)c1=O,7,31
CCC(=O)NC(c1ccccc1OC)c1cc(Cl)c2cccnc2c1O (configuration not stated),2,87*
CC(=NNC(N)=O)c1ccc(Sc2ccc(Cl)cc2)c([N+](=O)[O-])c1,-6,.
COc1ccccc1C(NC(C)=O)c1ccc2cccnc2c1O (configuration not stated),0,100*
COc1ccccc1NC(=O)c1c(NCc2ccncc2)sc2c1CCC(C)C2 (configuration not stated),-18,100*
C=CCn1c(C(=O)NCc2ccncc2)cc2sc(Br)cc21,-8,51*
CCCC1Nc2c(C(=O)O)ccc([N+](=O)[O-])c2C2C=CCC12 (configuration not stated),-1,26
CC(=O)N(C)CC(=O)N1N=C(c2ccc(C)c(C)c2)CC1c1ccc(F)cc1 (configuration not stated),0,39
SMILES,Pf apPOL block,mHTT-CaM PPI inh
Brc1ccc2c(c1)C1C=CCC1C(c1ccncc1)N2 (configuration not stated),-7,95*
Cc1cccc(NC(=O)CN2CCc3ccccc3C2C(=O)N2CCC(C)CC2)c1C (configuration not stated),-4,4
COc1ccc(O)c(C=Nc2ccc(S(N)(=O)=O)cc2)c1,3,-1
O=C1S/C(=C\c2ccc(F)cc2)C(=O)N1CNc1cccc(Cl)c1,-4,21
CCCn1cc2c3c(cccc31)CN(C(=O)c1cccc(F)c1)CC2,0,66*
Cc1cc(NC(=O)c2ccc(Cn3cncn3)cc2)ccc1Br,-7,8
O=C1OC(c2ccccc2Cl)=N/C1=C\c1ccccc1,3,51*
O=C(CSc1nc2ccccc2[nH]1)Nc1cc(C(F)(F)F)ccc1Cl,-4,50*
COc1cc(C(CCN2CCCC2)c2c(OC)cc(OC)c3ccc(=O)oc23)cc(OC)c1OC (configuration not stated),-3,8
O=C(CN1CCN(c2ccc(F)cc2)CC1)Nc1ccc(Cl)c(Cl)c1,4,58*
COc1ccccc1-c1nc(C2CCN(C(=O)c3ccccc3)CC2)no1,-1,11
Cc1ccccc1CNC(=O)c1csc(-c2ccncc2)n1,0,-13
Oc1ccc(C2=Nn3c(nnc3-c3ccccc3Br)SC2)cc1O,-3,19
CCNS(=O)(=O)c1cccc2c1C(=O)c1ccccc1C2=O,4,12
Cc1ccccc1C1CCCN1C(=O)Nc1ccc2c(c1)OCCO2 (configuration not stated),-2,3
